The target in assay [1] is Lysosomal acid glucosylceramidase (Homo sapiens) (UniProt P04062). As to the kind of experiment: Glucocerebrosidase-p2 (AID 348; in the data active means potency below about 10 µM; further: potency means the concentration at half of the fitted maximal effect). To be noted: purified GBA, blue fluorogenic substrate, 40 min. A digest of the protocol:
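Compounds titrated from 0.6 nM upwards against 0.2 nM enzyme in pH 5.9 citric acid/KH2PO4, taurocholate, tween-20; blue fluorogenic substrate 80 uM, 40 min room temperature, stopped and read Ex 365/Em 440 for AC50.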

Assay [2] can be described thus: AP1 Signaling Pathway (AID 357; active means well fitted curve in either direction with a large enough effect, not every such curve was filed as active;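 further: ME-180 reporter cells stimulated with EGF at its EC50 level; on the % scale 0 is the no-effect control and ±100 the full control effect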). To be noted: ME-180 AP-1-bla reporter, EGF-induced, beta-lactamase ratio, 5 h; at 7.69 µM (top of the series) unless noted. The essentials: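 AP-1-bla ME-180 cells, Opti-MEM + 0.5% dialyzed FBS, plated overnight 37 °C. Cpd titration + EC50 EGF, 5 h 37 °C. CCF4 2.5 h RT; ex 405, em 460/530 ratio → %activity, AC50.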
Assay [3] in a line: Stat Signaling Pathway (AID 446; active means well fitted curve in either direction with a large enough effect, not every such curve was filed as active;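 further: ME-180 cervical cancer cells given 40 pM IL-6 alongside compound; SIE-controlled beta-lactamase reporter measured as 460/530 nm FRET emission ratio; on the % scale 0 is the no-effect control and ±100 the full control effect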). To be noted: ME-180 (cervical carcinoma) SIE beta-lactamase reporter, IL-6 stimulated, 5 h; at 7.69 µM (top of the series) unless noted. A digest of the protocol:
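ME-180 SIE-bla cells; overnight plating; cpd + IL-6 40 pM, 5 h, 37 C; LiveBLAzer 2.5 h RT; 460/530 nm emission ratio. Normalized to 300 pM IL-6 and 125 nM JAK inhibitor controls.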

Assay [4] has as its target Glucocorticoid receptor (Homo sapiens) (UniProt P04150). As to the kind of experiment: GR-EFC Redistribution (AID 451; calls by dose curve; further: potency means the concentration at half of the fitted maximal effect). The following applies: CHO-K1 GR-EFC translocation, beta-gal luminescence, 2 h. The essentials:
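CHO-K1 cells stably expressing nuclear-localized β-gal enzyme acceptor and GR fused C-terminally to the enzyme donor fragment; ligand-driven nuclear translocation restores β-gal by complementation. Compounds titrated up to 46 uM final, 2 h at 37 °C; luminescence read.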

Assay [5] has as its target Mitogen-activated protein kinase 10 (Mus musculus) (UniProt Q61831). Kind of assay: JNK3 AlphaScreen Assay (AID 530; active means well fitted curve in either direction with a large enough effect, not every such curve was filed as active;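 further: kinase came from lysate of stimulated human HepG2 cells; signal reports phosphorylation of biotinylated GST-cJun 1-79 at Ser73 with 10 µM ATP; on the % scale 0 is the no-effect control and ±100 the full control effect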). The following applies: JNK3 lysate, c-Jun phosphorylation; series mostly up to 57.1 µM. The essentials: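 Inhibitors reduce antibody binding to phosphorylated biotin-cJun, lowering AlphaScreen luminescence. Lysates from HepG2 cells pre-activated by IL-1beta plus TNF-alpha supplied JNK3; compounds were titrated.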

In assay [6] the target is Cytochrome P450 3A4 (Homo sapiens) (UniProt P08684). As to the kind of experiment: qHTS Assay for Inhibitors and Substrates of Cytochrome P450 3A4 (AID 884). Further: on the % scale 0 is the no-effect control and ±100 the full control effect; nearly all actives have a fitted effect of over 50% in size. The following applies: recombinant CYP3A4, Luciferin-PPXE luminescence; series mostly up to 57.1 µM. A digest of the protocol:
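20 nM human CYP3A4 with 25 uM Luciferin-PPXE (at KM) in 200 mM KPO4, preincubated 10 min with compound; NADPH regeneration started a 60 min RT reaction. Luciferin detected by luminescence, normalized to 57 uM ketoconazole as full inhibition.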

Assay [7] in a line: qHTS Assay for Lipid Storage Modulators (AID 1519; calls by dose curve). The following applies: Drosophila S3 cells, BODIPY lipid droplet/cell ratio, laser cytometry, cells loaded with oleic acid; for activity change, negative = inhibition: at 57.5 µM (top of the series). A digest of the protocol:
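Cells seeded at 5,000 per well were treated with compounds over a concentration series and loaded with oleic acid (400 uM, as added). Lipid droplet fluorescence (488 nm excitation, 500-530 nm channel) was read by laser-scanning cytometry and normalized to 20 uM Triacsin C.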

Assay [8] can be described thus: Counterscreen qHTS for small molecule stabilizers of the endoplasmic reticulum resident proteome: GLuc-NoTag assay (AID 1508627).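 Further: 0% = thapsigargin alone and -100% = DMSO vehicle control.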 To be noted: Gaussia luciferase NoTag secretion counterscreen, luminescence, thapsigargin 100 nM for final 4 h; series mostly up to 76.4 µM. The essentials: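 SH-SY5Y cells stably expressing constitutively secreted GLuc (no SERCaMP tag) were pre-incubated 5 h, treated with compound for 19 h, then 100 nM thapsigargin for 4 h at 37C; medium GLuc read by coelenterazine luminescence.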

The nature of assay [9]: Confirmatory qHTS for small molecule stabilizers of the endoplasmic reticulum resident proteome: Secreted ER Calcium Modulated Protein (SERCaMP) assay (AID 1508628). Further: nearly all actives have a fitted effect of over 40% in size. Further: potency means the concentration at half of the fitted maximal effect. To be noted: SERCaMP secreted luciferase ER calcium/proteostasis reporter; series mostly up to 76.3 µM. The essentials: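 SH-SY5Y cells stably expressing GLuc-SERCaMP, treated 16 h with compound (primary 1.53, 7.67, 38.3 uM; confirmation 11 concentrations, up to 76.6 uM), then 100 nM thapsigargin for 4 h. Secreted Gaussia luciferase in medium read by coelenterazine luminescence.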

Assay [10] can be described thus: NFAT Signaling Pathway (AID 444; active means well fitted curve in either direction with a large enough effect, not every such curve was filed as active;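 further: carbachol stimulus at about its EC50 of 1 µM final; on the % scale 0 is the no-effect control and ±100 the full control effect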). To be noted: Jurkat NFAT-bla M1, carbachol, beta-lactamase ratio, 5 h; at 7.69 µM (top of the series) unless noted. A digest of the protocol: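 Jurkat cells carrying an NFAT-driven β-lactamase reporter and co-transfected muscarinic M1 receptor were treated with compound plus carbachol (1 uM final, an EC50 level) for 5 h at 37 °C. CCF4 loading followed for 1 h at RT; 460/530 nm ratio gave %activity.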

The target of assay [11] is Glucocorticoid receptor (Homo sapiens) (UniProt P04150). As to the kind of experiment: GR-GFP Redistribution (AID 450;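 active means compounds whose dose series gives a full or clear partial fitted curve of increased nuclear translocation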; further: potency means the concentration at half of the fitted maximal effect). To be noted: U2OS GR-GFP nuclear translocation, laser cytometry, 2 h.
Assay [12] deals with Dual specificity protein kinase CLK4 (Homo sapiens) (UniProt Q9HAZ1). As to the kind of experiment: qHTS Assay for Inhibitors of CDC-like Kinase 4 (Kinase-Glo Assay) (AID 1770). Further: nearly all actives have a fitted effect of over 65% in size. Further: potency means the concentration at half of the fitted maximal effect. The following applies: recombinant Clk4, Kinase-Glo ATP depletion luminescence; series mostly up to 66.7 µM. The essentials: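 Recombinant human Clk4 (25 nM) phosphorylated RS repeat peptide (100 uM) with 1 uM ATP in Tris pH 7.5/MgCl2/EGTA/DTT/Triton buffer for 4.5 h at room temperature. Residual ATP was quantified by Kinase-Glo luciferase luminescence.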

The target is the same in assay [13]. As to the kind of experiment: qHTS Assay for Inhibitors of CDC-like Kinase 4 (ADP-FP Assay) (AID 1795). Further: on the % scale 0 is the no-effect control and ±100 the full control effect; nearly all actives have a fitted effect of over 60% in size. The following applies: Transcreener ADP fluorescence polarization; series mostly up to 50 µM. The essentials: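 Recombinant human Clk4 (6.25 nM) phosphorylated RS repeat peptide (100 uM) with 1 uM ATP in Tris pH 7.5/MgCl2/EGTA/DTT/Triton buffer for one hour. ADP was quantified by Transcreener competitive fluorescence polarization against an ADP calibration curve.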

The target in assay [14] is 3',5'-cyclic-AMP phosphodiesterase 4B (Homo sapiens) (UniProt Q07343). Kind of assay: qHTS Assay for Inhibitors of PDE-IV (AID 607; active means well fitted activation curve with a large enough effect in the main read-out, with a control signal flat, not every such curve was filed as active; further: % of control where 0% means no effect). To be noted: HEK293 ACTOne CNG channel cells, membrane potential fluorescence; series mostly up to 22.9 µM. A digest of the protocol: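 ACTOne HEK293 cells carry a modified cAMP-gated CNG channel and express endogenous PDE4; plated 1000 cells/well, compounds up to 22.9 uM final. Membrane-potential dye fluorescence (ex 535/em 590) was read; parental cells received 10 uM forskolin + 100 uM RO 20-1724.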

Assay [15] has as its target Cytochrome P450 2C19 (Homo sapiens) (UniProt P33261). As to the kind of experiment: qHTS Assay for Inhibitors and Substrates of Cytochrome P450 2C19 (AID 899). Further: on the % scale 0 is the no-effect control and ±100 the full control effect; nearly all actives have a fitted effect of over 60% in size. The following applies: recombinant CYP2C19, luciferin-H EGE luminescence; series mostly up to 57.1 µM. A digest of the protocol: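 Human CYP2C19 (5nM) with Luciferin-H EGE at 10uM (its KM) in 50mM KPO4 was preincubated with compound for 10 min at 37C. NADPH regeneration started a 60 min 37C reaction. Luciferin was read by luminescence, normalized to 57uM ketoconazole.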

Assay [16] concerns the target Dual specificity protein kinase CLK4 (Homo sapiens) (UniProt Q9HAZ1). As to the kind of experiment: qHTS Assay for Inhibitors of CDC-like Kinase 4 (ADP-Glo Assay) (AID 1771). Further: on the % scale 0 is the no-effect control and ±100 the full control effect; nearly all actives have a fitted effect of over 70% in size. The following applies: recombinant CLK4, ADP-Glo luminescence; series mostly up to 80 µM. A digest of the protocol:
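Luminescence from ADP-Glo reports ADP produced by 25 nM Clk4 acting on 100 uM RS repeat peptide with 1 uM ATP over 1 hr at room temperature; residual ATP is depleted before ADP is converted to ATP for detection.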

The target in assay [17] is Ubiquitin carboxyl-terminal hydrolase 1 (Homo sapiens) (UniProt O94782). Kind of assay: Inhibitors of USP1/UAF1: Pilot qHTS (AID 504865).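 Further: rhodamine fluorescence freed from ubiquitin-rhodamine substrate followed over time; top concentration of the series differs between compounds; on the % scale 0 is the no-effect control and ±100 the full control effect; nearly all actives have a fitted effect of over 35% in size.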 The following applies: purified USP1/UAF1, Ub-rhodamine cleavage fluorescence; series mostly up to 54.9 µM. The essentials:
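USP1/UAF1 complex (1nM) preincubated with compound 15 min at room temperature, then Ub-Rho substrate (150nM final) added. Fluorescence read kinetically at 480/540 nm, 6 reads every 60 seconds. Buffer: 50mM HEPES pH 7.8, 0.5mM EDTA, 0.1 mg/ml BSA, 1mM TCEP, 0.01% Tween-20.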

Setting [18] is: measured here: cell count channel max response.
[19] abbreviates: measured here: lipid channel max response.

The values that follow come from PubChem BioAssay (NCATS).

Records with an inconclusive call do not appear. The source made the active and inactive calls. Unless noted, the call rests on the fitted dose curve; in most records, active means well fitted curve in the direction sought with a large enough effect; inconclusive means small, poorly fitted or top-dose-only effect, or another doubt; inactive means no such curve, though single readings can be large; an effect the other way counts as inactive or inconclusive.

Chain of Dual specificity protein kinase CLK4 (Homo sapiens) (Q9HAZ1 whole entry, looked up): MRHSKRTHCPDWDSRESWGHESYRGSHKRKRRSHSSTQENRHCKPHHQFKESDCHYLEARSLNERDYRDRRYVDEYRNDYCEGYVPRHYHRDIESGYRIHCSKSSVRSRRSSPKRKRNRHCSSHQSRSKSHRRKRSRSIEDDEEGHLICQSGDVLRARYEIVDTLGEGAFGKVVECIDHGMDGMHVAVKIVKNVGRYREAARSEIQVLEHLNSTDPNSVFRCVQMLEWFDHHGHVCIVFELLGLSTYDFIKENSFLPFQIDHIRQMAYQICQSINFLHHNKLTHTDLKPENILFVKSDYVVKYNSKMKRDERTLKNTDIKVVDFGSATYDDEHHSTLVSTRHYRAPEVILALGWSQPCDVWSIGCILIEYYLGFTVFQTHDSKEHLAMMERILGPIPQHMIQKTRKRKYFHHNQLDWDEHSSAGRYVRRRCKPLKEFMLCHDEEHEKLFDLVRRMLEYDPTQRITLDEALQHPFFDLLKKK
Chain of Lysosomal acid glucosylceramidase (Homo sapiens) (P04062 whole entry, looked up): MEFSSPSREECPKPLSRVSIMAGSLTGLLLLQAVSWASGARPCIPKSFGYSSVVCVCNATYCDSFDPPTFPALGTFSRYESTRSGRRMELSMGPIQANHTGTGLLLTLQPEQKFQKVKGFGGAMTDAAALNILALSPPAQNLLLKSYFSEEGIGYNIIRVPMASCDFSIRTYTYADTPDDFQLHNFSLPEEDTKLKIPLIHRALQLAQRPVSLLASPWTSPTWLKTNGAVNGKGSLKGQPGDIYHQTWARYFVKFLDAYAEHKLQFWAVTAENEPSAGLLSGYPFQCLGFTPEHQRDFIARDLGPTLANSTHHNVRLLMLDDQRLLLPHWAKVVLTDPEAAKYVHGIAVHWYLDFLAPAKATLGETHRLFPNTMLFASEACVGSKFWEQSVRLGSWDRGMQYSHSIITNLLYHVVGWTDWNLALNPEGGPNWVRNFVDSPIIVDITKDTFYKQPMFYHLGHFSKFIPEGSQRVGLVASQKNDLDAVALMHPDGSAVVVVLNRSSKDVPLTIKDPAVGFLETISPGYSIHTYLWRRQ
Chain of Glucocorticoid receptor (Homo sapiens) (P04150 whole entry, looked up, the tested form may be a part): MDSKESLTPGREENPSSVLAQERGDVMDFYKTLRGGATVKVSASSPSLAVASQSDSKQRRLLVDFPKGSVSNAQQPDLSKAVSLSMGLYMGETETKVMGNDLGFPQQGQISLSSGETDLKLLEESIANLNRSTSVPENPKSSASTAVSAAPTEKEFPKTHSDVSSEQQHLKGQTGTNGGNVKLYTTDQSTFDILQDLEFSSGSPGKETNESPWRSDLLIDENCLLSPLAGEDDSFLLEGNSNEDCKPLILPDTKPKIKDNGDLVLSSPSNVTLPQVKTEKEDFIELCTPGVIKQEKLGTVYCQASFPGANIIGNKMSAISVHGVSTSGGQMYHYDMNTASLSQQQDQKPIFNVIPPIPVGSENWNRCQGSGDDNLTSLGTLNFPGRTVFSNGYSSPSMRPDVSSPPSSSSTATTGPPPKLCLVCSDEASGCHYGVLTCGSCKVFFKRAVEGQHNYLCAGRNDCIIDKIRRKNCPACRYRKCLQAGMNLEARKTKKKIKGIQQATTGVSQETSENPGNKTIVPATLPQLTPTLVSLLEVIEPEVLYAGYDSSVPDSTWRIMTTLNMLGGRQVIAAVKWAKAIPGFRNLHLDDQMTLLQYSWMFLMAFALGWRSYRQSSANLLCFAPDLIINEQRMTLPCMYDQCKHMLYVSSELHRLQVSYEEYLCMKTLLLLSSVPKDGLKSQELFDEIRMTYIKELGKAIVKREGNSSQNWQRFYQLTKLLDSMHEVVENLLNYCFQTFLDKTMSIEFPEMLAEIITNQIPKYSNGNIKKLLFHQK
Chain of 3',5'-cyclic-AMP phosphodiesterase 4B (Homo sapiens) (Q07343 whole entry, looked up): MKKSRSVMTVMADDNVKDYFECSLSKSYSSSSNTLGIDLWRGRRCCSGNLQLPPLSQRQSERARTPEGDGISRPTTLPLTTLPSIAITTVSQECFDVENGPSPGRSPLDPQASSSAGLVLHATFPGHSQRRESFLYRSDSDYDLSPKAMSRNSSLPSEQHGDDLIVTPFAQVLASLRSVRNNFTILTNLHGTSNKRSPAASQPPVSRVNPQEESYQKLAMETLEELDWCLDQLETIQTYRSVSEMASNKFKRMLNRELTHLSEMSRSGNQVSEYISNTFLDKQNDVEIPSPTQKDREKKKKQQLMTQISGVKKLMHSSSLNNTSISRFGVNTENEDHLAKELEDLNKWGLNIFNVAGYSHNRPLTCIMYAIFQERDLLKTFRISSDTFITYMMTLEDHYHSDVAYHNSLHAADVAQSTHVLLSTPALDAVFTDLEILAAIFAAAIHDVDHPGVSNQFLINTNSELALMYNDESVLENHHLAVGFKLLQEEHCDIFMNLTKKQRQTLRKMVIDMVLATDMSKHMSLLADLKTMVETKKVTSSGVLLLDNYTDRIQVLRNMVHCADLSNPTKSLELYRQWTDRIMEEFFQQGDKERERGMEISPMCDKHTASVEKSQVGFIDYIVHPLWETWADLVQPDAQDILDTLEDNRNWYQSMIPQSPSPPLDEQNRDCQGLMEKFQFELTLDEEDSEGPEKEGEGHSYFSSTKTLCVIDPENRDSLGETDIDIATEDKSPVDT
Chain of Cytochrome P450 3A4 (Homo sapiens) (P08684 whole entry, looked up): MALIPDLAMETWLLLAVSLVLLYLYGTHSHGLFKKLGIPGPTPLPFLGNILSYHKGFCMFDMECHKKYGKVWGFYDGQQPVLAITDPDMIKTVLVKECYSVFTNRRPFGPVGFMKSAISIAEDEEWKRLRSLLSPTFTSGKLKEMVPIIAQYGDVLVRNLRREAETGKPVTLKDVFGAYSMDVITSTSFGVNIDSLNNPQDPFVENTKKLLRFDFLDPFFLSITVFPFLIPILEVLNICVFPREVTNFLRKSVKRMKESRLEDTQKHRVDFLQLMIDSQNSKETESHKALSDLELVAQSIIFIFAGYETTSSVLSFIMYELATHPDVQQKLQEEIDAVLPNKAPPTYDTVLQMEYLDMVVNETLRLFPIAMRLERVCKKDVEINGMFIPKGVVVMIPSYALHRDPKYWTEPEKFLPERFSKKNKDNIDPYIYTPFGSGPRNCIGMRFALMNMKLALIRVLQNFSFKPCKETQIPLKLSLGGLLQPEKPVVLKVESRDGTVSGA
Chain of Ubiquitin carboxyl-terminal hydrolase 1 (Homo sapiens) (O94782 whole entry, looked up): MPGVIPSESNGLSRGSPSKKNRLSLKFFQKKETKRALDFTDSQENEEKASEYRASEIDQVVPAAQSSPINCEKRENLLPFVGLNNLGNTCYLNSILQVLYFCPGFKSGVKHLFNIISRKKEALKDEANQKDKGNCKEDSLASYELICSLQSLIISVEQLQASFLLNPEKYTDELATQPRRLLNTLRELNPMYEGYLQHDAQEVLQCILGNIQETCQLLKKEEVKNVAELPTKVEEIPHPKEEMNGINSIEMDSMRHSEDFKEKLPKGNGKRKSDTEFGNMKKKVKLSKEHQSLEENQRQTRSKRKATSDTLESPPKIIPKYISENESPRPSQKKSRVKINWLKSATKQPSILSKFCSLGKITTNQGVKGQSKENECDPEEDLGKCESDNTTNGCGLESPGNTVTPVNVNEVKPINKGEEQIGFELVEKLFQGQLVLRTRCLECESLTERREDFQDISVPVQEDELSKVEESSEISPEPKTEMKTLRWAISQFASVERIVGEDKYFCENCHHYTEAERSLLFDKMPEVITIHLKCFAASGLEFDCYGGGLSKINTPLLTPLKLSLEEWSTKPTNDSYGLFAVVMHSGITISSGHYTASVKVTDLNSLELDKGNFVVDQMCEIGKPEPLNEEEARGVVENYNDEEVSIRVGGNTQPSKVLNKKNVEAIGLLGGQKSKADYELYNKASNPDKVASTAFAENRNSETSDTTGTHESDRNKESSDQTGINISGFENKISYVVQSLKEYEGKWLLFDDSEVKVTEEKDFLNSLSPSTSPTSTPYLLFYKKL
Chain of Cytochrome P450 2C19 (Homo sapiens) (P33261 whole entry, looked up): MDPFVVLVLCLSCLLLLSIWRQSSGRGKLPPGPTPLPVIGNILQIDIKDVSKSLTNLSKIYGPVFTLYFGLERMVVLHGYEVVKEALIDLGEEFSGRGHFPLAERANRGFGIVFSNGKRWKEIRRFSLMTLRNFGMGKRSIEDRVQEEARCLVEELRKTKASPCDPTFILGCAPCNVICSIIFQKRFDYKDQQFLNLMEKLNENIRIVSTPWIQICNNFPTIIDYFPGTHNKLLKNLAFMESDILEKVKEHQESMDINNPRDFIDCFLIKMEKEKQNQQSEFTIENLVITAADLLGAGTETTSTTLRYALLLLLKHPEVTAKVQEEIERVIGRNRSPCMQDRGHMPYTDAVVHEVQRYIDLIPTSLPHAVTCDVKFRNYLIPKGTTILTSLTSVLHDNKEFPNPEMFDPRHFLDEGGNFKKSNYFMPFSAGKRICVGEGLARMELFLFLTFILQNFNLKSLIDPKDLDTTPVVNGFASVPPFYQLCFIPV

As for `O=C(c1cc(C(F)(F)F)cc(C(F)(F)F)c1)N1CCC2(CC1)CCN(c1ccncc1)CC2`, the Potency was > 11.4 µM (inactive) in [1] and > 46 µM (inactive) in assay [4]. For the same molecule, the activity change, negative = inhibition is 24.2% (inactive) in [2] and 0.636% (inactive) in assay [7]. Besides, the activity, negative = inhibition in assay [3] was 16.4% (inactive). Moreover, in [5], the call was inactive. The Potency entry in assay [6], in assay [8] and in [9] was “inactive” throughout. Further, the max response in assay [7] (setting [18]) is -1.35%; in assay [7] (setting [19]), 0.493%.

For the molecule `COc1cccc(-c2nc(N3CCN(C)CC3)c3ccccc3n2)c1`, the Potency was > 11.4 µM (inactive) in assay [1]; > 46 µM (inactive) in [11]; > 46 µM (inactive) in assay [4]; 28.2 µM (active) in assay [12]; 20 µM (active) in assay [9]. The figures for the activity change, negative = inhibition in [2] and in [10] were 11.5% (inactive) and 12.1% (inactive), respectively. Also, the activity, negative = inhibition in assay [3] is -2.04% (inactive). Further, the molecule was called inactive in assay [5]. Also, the Potency result in assay [13] and in assay [8] was “inactive” in each case.

On to `FC(F)(F)c1ccccc1-c1nc(NC2CCNCC2)c2ccccc2n1`, for which the results for the Potency in assay [1], in [11] and in [4] were > 11.4 µM (inactive), > 46 µM (inactive) and > 46 µM (inactive), respectively. Also, the activity change, negative = inhibition in assay [2] was 9.18% (inactive); in assay [10], 7.17% (inactive); in assay [7] it was 1.75% (inactive). Moreover, in [3], the activity, negative = inhibition is 1.97% (inactive). In addition, the molecule was classed as inactive in assay [5]. In addition, the Potency result in assay [14], in assay [15], in [12], in [16], in assay [13] and in assay [17] was “inactive” each time. Also, the Potency result in assay [8] is “inactive”. Moreover, the max response in assay [7] (setting [18]) amounted to 19.6%; in [7] (setting [19]) it was 17.3%.
